# From ChEMBL document CHEMBL3988442, “University of Dundee, Small-Polar-MMV Screening Library” (2021)
# Hit rate of the full screen: of about 48,000 compounds, about 13,000 (27%) showed an effect of 50% or more. Some of the results follow.
# Tested on: Wolbachia pipientis
# Experiment: Anti-Wolbachia Cell-Based Screen
# Format: functional
# Design: scale not given: in the data most compounds retested in dose-response had high values
# Details: 5 µM
row,SMILES,Percent Effect [%]
1,Cc1cnn(C2CN(Cc3noc(-c4ccccc4)n3)C2)c1,6.311
2,N#Cc1ccc(CCC(=O)N2CCC(CN3CCOCC3)CC2)cc1,91.48
3,CC(C)N(C)Cc1cncc2c1CCN(C(=O)c1ccccc1F)C2.Cl.Cl,-2.748
4,CC(=O)N1CC(=O)N(c2cnn(C)c2)CC12CCN(CC1CC1)C2.O=C(O)C(F)(F)F (stereo unspecified),-1.209
5,COc1ccccc1N1CCC(CNS(=O)(=O)c2c(C)nn(C)c2C)C1 (stereo unspecified),-2.863
6,Cc1ccc2cc(CN(C)Cc3ccncn3)c(=O)[nH]c2c1,-11.97
7,Cc1noc(C)c1CCN1CCCC1c1nc2cc(F)ccc2[nH]1 (stereo unspecified),-25.67
8,CCn1nc(C)c(CNCCn2cc(C)cn2)c1C,-3.614
9,Cc1noc(C2CCCN(CC(=O)N3CCNC(=O)C3)C2)n1 (stereo unspecified),8.261
10,Cc1cccc(OCCNC(=O)CN2CCCC2Cn2cccn2)c1 (stereo unspecified),-3.043
11,CC(=O)NCCc1ccc(S(=O)(=O)N(CC(C)C)C(C)C)s1,-14.51
12,CCOC(=O)C1CCN(C(=O)c2cnn(-c3ccc(C)cc3)c2N)CC1,105.1
13,CN1CCc2nc(C3CCCN(C(=O)CC4CCCCC4)C3)ncc2C1 (stereo unspecified),117.4
14,CC1=N[C@@]2(CC[C@@H]3CN(CC(=O)N(C)C)C[C@@H]32)C(=O)N1CC(C)C.O=C(O)C(F)(F)F,6.41
15,CCc1cnc(CN(C)C(C)C(=O)N2CCc3ccccc3C2)s1 (stereo unspecified),-7.357
16,CN(C(=O)C1CCOCC1)[C@@H]1CCC[C@@H](N2CCOCC2)[C@@H]1O,124.2
17,CN(CCc1ccncc1)C(=O)C1CSCN1C(=O)CC(C)(C)C (stereo unspecified),109.1
18,Cc1cccc(CS(=O)(=O)CC(=O)NCCCOC(C)C)c1,-2.072
19,COCC(=O)N1CCCC2(COCCN(CCN(C)C)C2)C1.O=C(O)C(F)(F)F.O=C(O)C(F)(F)F (stereo unspecified),-43.45
20,CC(C)c1noc(CNc2ccc(OC(F)F)cc2OC(F)F)n1,-33.16
21,CO[C@@H]1CO[C@@]2(CCCN(C(=O)N3CCCC3)C2)C1,89.36
22,Cc1nc(C)c(C(C)NC(=O)NCCNc2cccc(F)c2C#N)s1 (stereo unspecified),-3.673
23,O=C(O)C(F)(F)F.O=C([C@H]1COC[C@H]2CN(C3CCCC3)C[C@H]21)N1CCCCO1,-5.445
24,C[C@H](c1ccc(F)cc1)n1c(C2CCN(C)CC2)n[nH]c1=O,-149.6

row,SMILES,Percent Effect [%]
1,Cc1nc(C2CCN(C(=O)c3ccn(C)n3)CC2)c2sccn12,109.4
2,Cc1cc(C(=O)N2CCCC3(COCCN(c4ccccc4)C3)C2)[nH]n1 (stereo unspecified),-3.26
3,CC(C)c1nccn1CCCNC(=O)c1ccc(-c2ccncc2)nc1,3.275
4,Cc1cccc(-c2noc([C@@H]3C[C@@H](O)CN3C)n2)c1,-0.5094
5,O=C1NC[C@@]2(C(=O)O)CN(Cc3cccc(Oc4ccccc4)c3)C[C@@H]12,-29.67
6,CN1C[C@H]2CN(C(=O)c3ccc4c(c3)OCO4)CCN2C1=O,3.165
7,Cc1noc(C2CCCN(C(=O)c3cc(Cl)ccc3F)C2)n1 (stereo unspecified),-1.909
8,CCOCC1CCN(C(=O)Nc2ccc3c(c2)CCCN3C)C1 (stereo unspecified),-6.058
9,COc1ccccc1-c1cc(NC(=O)CCC2CCCO2)[nH]n1 (stereo unspecified),4.714
10,Cc1cc(CN2C[C@@H](N3CCN(C)CC3)[C@H]3OCCC[C@H]32)oc1C.O=C(O)C(F)(F)F.O=C(O)C(F)(F)F.O=C(O)C(F)(F)F,8.988
11,Cc1ccc2nc(-c3cnc(N)nc3)cc(C(=O)N(C)C)c2c1,-1.148
12,CC(C)c1cc(NC(=O)CN2CCc3c(nc(C(C)C)n3C)C2)on1,6.487
13,O=C(O)C(F)(F)F.O=C(c1ccoc1)N1CC[C@H]2OCC[C@@]2(COc2ncccc2F)C1,0.551
14,CNC(=O)c1cnc(/C=C/c2cc(OC)cc(OC)c2)s1,5.835
15,CCS(=O)(=O)N1CCC(c2nnc(CN3CCCCC3)n2C)CC1,-11.51
16,CC(C)(O)CN1CCN(C(=O)c2cc(Cl)cc3cccnc23)CC1,-2.728
17,O=C(NCC1CC1)[C@H]1C[C@@H]2CN(C(=O)NCC3CCCCC3)C[C@H]1O2,9.811
18,O=C(O)C(F)(F)F.O=S(=O)(c1cccs1)N1CCCn2cnc(CO)c2C1,-6.746
19,Cc1cc(C)n(C2CCCN(C(=O)c3cc(C4CC4)on3)C2)n1 (stereo unspecified),8.092
20,CC(=O)N1CCN(C(=O)CN2CCc3c(ncn3C3CC3)C2)CC1,17.74
21,Cc1nccn1C1CCCN(C(=O)c2cnn(C)c2C2CC2)C1 (stereo unspecified),89.3
22,CC1(c2ncc(CN3CCN(c4ncccn4)CC3)cn2)CCCCO1 (stereo unspecified),136.6
23,CC(C)CN1C(=O)CO[C@@H]2CN(C(=O)NC(C)C)C[C@H]21,-9.204
24,COCc1cc(CC2(NC3CCN(C)CC3)COC2)no1,4.63

row,SMILES,Percent Effect [%]
1,Cc1cc(N2CCC(O)(CN(C)C(=O)CCCN)C2)c2cnccc2n1 (stereo unspecified),106
2,O=C(Cc1ccon1)NC1CC2(CCC2)Oc2ccccc21 (stereo unspecified),0.8032
3,O=C(CCc1ccccc1)Nc1ncccc1OC(F)F,-7.341
4,Cn1nc(C(=O)NC2CCCC2)cc1NC(=O)C1CC1,3.278
5,CC1CCN(C(=O)[C@H]2C[C@@H]3CCN(CC4CCOCC4)C[C@@H]3O2)CC1.O=C(O)C(F)(F)F,-3.152
6,O=C(Cc1cn2ccsc2n1)N1CCOCC(O)(CN2CCCC2)C1 (stereo unspecified),4.067
7,Cc1ccccc1NC(=O)NCC(C)(O)c1cccs1 (stereo unspecified),117.7
8,CCC(=O)N1CC[C@H]2[C@H](C[C@@H](CN3CCCC3)N2c2nccs2)C1.O=C(O)C(F)(F)F.O=C(O)C(F)(F)F,104
9,Cc1cnn(CCNCc2c(C)nn(CCO)c2C)c1,8.317
10,Cc1cc(C)c(CNC(=O)N(C)CC2CCCCO2)c(=O)[nH]1 (stereo unspecified),-5.607
11,CC(c1ccco1)N(C(=O)Cn1nc2n(c1=O)CCCCC2)C1CC1 (stereo unspecified),105.1
12,Cc1cc(C)n(CC2CN(CC(=O)Nc3ccncc3)CCO2)n1 (stereo unspecified),89.28
13,COCCN1CCC(CN(CC2CCCO2)C(=O)CCC(F)(F)F)CC1 (stereo unspecified),140.7
14,Cc1cncc(C(=O)N2CCc3ncc(Cn4cccn4)n3CC2)c1,88.89
15,NCCN1CCC(c2nnc(Cn3ccnc3)n2C2CC2)CC1,3.949
16,Cc1ccc(C)c(CNC(=O)NC(C)(C(=O)O)c2ccco2)c1 (stereo unspecified),3.789
17,CSC1(CNC(=O)NC(C)c2ccc(F)cc2)CCOCC1 (stereo unspecified),-5.884
18,CC(C)C(=O)NCc1cc(Br)ccc1F,-9.372
19,COc1ccc2[nH]cc(C(=O)N3C[C@@H](O)[C@H](NS(C)(=O)=O)C3)c2c1,146.2
20,CNCC(=O)N1CCCC1c1cncc(Oc2ccc(F)cc2)n1.Cl (stereo unspecified),105.9
21,CC(C(=O)N1CCC(Cc2ccc(F)cc2)CC1)n1ccnc1 (stereo unspecified),-3.796
22,O[C@@H]1C[C@@H](c2nc(Cc3ccccc3)no2)N(CC2CC2)C1,3.423
23,CN(Cc1cc[nH]n1)C(=O)C1CC(=O)N(Cc2ccncc2)C1 (stereo unspecified),23.6
24,COCCC(=O)N1CC2(CCN(Cc3ccncc3)CC2)C1,12.72

row,SMILES,Percent Effect [%]
1,COc1cccc(S(=O)(=O)CCNC2CCc3ncnn3C2)c1 (stereo unspecified),109.9
2,CC(C)c1cc(C(=O)N2C[C@H]3CC[C@@H]2CN(Cc2cscn2)C3)no1,-2.131
3,Cc1oc(C(=O)O)cc1S(=O)(=O)Nc1ccc(Cl)c(Cl)c1,-3.012
4,O=C(O)C(F)(F)F.O=C1[C@@H]2CN(C3CCOCC3)C[C@H]2CCN1CC1CC1,-15.82
5,Cc1oncc1C(=O)NCc1cc(=O)n2c(n1)CN(C)CCC2.O=C(O)C(F)(F)F,-6.613
6,O=C(NCc1cccc(N2CC=CC2)c1)NC1CC1,1.832
7,Cc1occc1CNC(=O)C1CCCN1C(=O)C1CC1 (stereo unspecified),-6.321
8,O=C(c1cccnc1-n1cncn1)N1CCN(c2ccccc2)CC1,-6.157
9,Cc1nccn1-c1ccc(=O)n(CCNC(=O)c2ccncc2)n1,97.47
10,Cc1ccc(N2CC[C@@H]3[C@@H]2CCN3C(=O)Cc2ccccc2)nn1.O=C(O)C(F)(F)F,108
11,Cc1c(CNC(=O)C2CCCCCN2C)oc2ccccc12 (stereo unspecified),0.5854
12,CC(=O)N1Cc2ccccc2C[C@H]1C(=O)N(C)Cc1ccccn1,-7.664
13,O=C(c1cccc2cc[nH]c12)N1CCC2(CCOC2)C1 (stereo unspecified),-1.625
14,CCN1CCN(C)C2(CCN(C(=O)CC(F)(F)F)CC2)C1=O,118.4
15,O=C(c1ccccn1)C1CCCN(c2nccc(CCC(F)(F)F)n2)C1 (stereo unspecified),2e-14
16,CCN(c1cccc(F)c1)S(=O)(=O)c1cc(C(=O)O)cc2c1CCC2,-8.987
17,OCCN1CCC(CNCCOCC(F)(F)F)CC1,0.8425
18,CCc1nc(C2CCCN(C(=O)c3ccc(O)nc3)C2)no1 (stereo unspecified),94.4
19,O=C1N(Cc2ccc(F)c(F)c2)CCCC12CCN(C1CCCC1)C2 (stereo unspecified),7.69
20,CN(Cc1csc(-c2cccs2)n1)C(=O)CCn1ccccc1=O,-2.021
21,c1ccc(C2CCCN(c3cncc(-n4cccn4)n3)CC2)cc1 (stereo unspecified),13.07
22,Cl.NC(=O)C1CN(c2ccc(F)cc2)CCN1 (stereo unspecified),113.5
23,CCCc1cc(CN(C)C2CC(C)(C)NC(C)(C)C2)n[nH]1,-6.342
24,Cc1ccc(CNC(=O)CN(C)CC2CCN(CCO)CC2)s1,-11.99
